Key:
Assay in all cases: PBM binding z-score (relative to random genomic background probes); higher = stronger binding; sequences stand for … in GC…GCGATTGACAGCGTAGAATGAAGG
[1] = test system: PPARg:RXRa DBDmut IVT, anti-RXR (DBD mutation: RXRa K156A/R161A, NR concentration 270 nM, RXRa partner concentration 90 nM)
Summary of the method: (§1)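 Antibodies against each partner of ligand-free nuclear receptor dimers (one per run) detected binding on custom Agilent 4×180K protein-binding microarrays after 1 h incubation. The double-stranded probes had 34-nt variable regions carrying direct-repeat seeds, single-nucleotide variants, half-site ablations and random human genomic background sequences. Binding z-scores, from regression-normalized fluorescence, use the random background probes as reference.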

[2] = test system: PPARg:RXRa IVT, anti-PPARg (NR concentration 270 nM, RXRa partner concentration 90 nM)
Summary of the method: as §1

[3] = test system: PPARg DBDmut:RXRa IVT, anti-PPARg (DBD mutation: PPARg1 K132A/R137A, NR concentration 270 nM, RXRa partner concentration 90 nM)
Summary of the method: as §1

[4] = test system: PPARg DBDmut IVT, anti-PPARg (DBD mutation: PPARg1 K132A/R137A, NR concentration 270 nM)
Summary of the method: as §1

[5] = test system: PPARg homodimer (NR concentration 180 nM)
Summary of the method: as §1

[6] = test system: PXR:RXRa (NR concentration 270 nM, RXRa partner concentration 90 nM)
Summary of the method: as §1

[7] = test system: PXR homodimer (NR concentration 270 nM)
Summary of the method: as §1

[8] = test system: RARa:RXR (NR concentration 270 nM, RXRa partner concentration 90 nM)
Summary of the method: as §1

[9] = test system: RARa homodimer (NR concentration 270 nM)
Summary of the method: as §1

[10] = test system: RARb:RXRa (NR concentration 270 nM, RXRa partner concentration 90 nM)
Summary of the method: as §1

[11] = test system: RARb homodimer (NR concentration 270 nM)
Summary of the method: as §1

[12] = test system: RARg:RXRa (NR concentration 270 nM, RXRa partner concentration 90 nM)
Summary of the method: as §1

[13] = test system: RARg homodimer (NR concentration 270 nM)
Summary of the method: as §1

[14] = test system: RXRa DBDmut IVT, anti-RXR (DBD mutation: RXRa K156A/R161A, NR concentration 90 nM)
Summary of the method: as §1

[15] = test system: RXRa homodimer (NR concentration 180 nM)
Summary of the method: as §1

[16] = test system: THRa:RXRa (NR concentration 90 nM, RXRa partner concentration 90 nM)
Summary of the method: as §1

[17] = test system: THRa homodimer (NR concentration 90 nM)
Summary of the method: as §1

[18] = test system: VDR homodimer (NR concentration 270 nM)
Summary of the method: as §1

Sequence	PBM binding z-score [1]	PBM binding z-score [2]	PBM binding z-score [3]	PBM binding z-score [4]	PBM binding z-score [5]	PBM binding z-score [6]	PBM binding z-score [7]	PBM binding z-score [8]	PBM binding z-score [9]	PBM binding z-score [10]	PBM binding z-score [11]	PBM binding z-score [12]	PBM binding z-score [13]	PBM binding z-score [14]	PBM binding z-score [15]	PBM binding z-score [16]	PBM binding z-score [17]	PBM binding z-score [18]
CGAACTAGGTCATTGACAGGTCAGTGAATAGTAA	8.05	7.99	2.07	0.617	3.26	3.56	0.482	5.11	0.887	4.25	4.18	6.77	5.57	2.35	4.6	3.32	0.924	2.04
TCATATAGGTAAAAGCTGAAAGTCGGTGTGGTAA	4.01	2.14	1.19	0.683	0.11	0.239	-0.198	0.257	0.519	0.0291	-0.59	-0.0558	-0.318	1.45	0.496	-0.258	-0.715	-0.102
TCTTGTTGATCAAGCAGGTTAAGAAAGCCTGAGT	1.34	0.182	-0.406	0.392	0.2	0.29	0.159	0.176	-0.0111	0.317	0.418	-0.0831	-0.348	0.561	0.248	0.444	-0.1	0.0832
CCTAGTTGGTCAGGAGGTAACACACCGGATATGA	0.719	1.36	0.594	0.266	1.37	0.0397	0.446	0.422	1.49	0.781	1.01	0.732	0.881	-0.282	0.455	0.766	0.712	0.75
TCAGACAAGTGAAGGTAACTCAGGTACGCAGTCG	2.07	0.111	0.0158	-0.174	-0.105	0.509	-0.105	0.807	-0.0772	0.197	-0.322	0.211	0.249	1.1	0.825	1.1	-0.375	-0.0282
CGAACTAGGTCAGAACACGACAGTGAAGGATGAT	7.06	7.2	1.44	1.71	1.06	0.221	0.0475	0.721	0.743	2.84	1.84	2.55	3.06	0.593	1.39	1.31	0.186	-0.122
GCTTACGGGTCAAAGGTTCTAGCATGAATAGAAT	5.13	5.05	0.842	0.712	1.45	4	0.0267	5.93	0.382	3.82	2.69	5.33	4.79	2.09	7.13	2.7	-0.332	1.55
CCGACTGGGGCAGAAAGGTCACCATACCATCCGG	1.91	3.29	-0.398	-0.64	4.46	5.07	0.611	6.06	2.92	4.39	5.15	5.42	5.69	-0.33	5.7	3.2	1.38	1.86
TCTATTAATTGAAGGGCAACCGACGAGTCCGTTT	2.49	0.956	0.163	1.02	1.56	0.915	1.96	0.829	1.43	1.45	1.05	0.656	0.454	1.24	0.717	0.258	0.559	2.19
AGTCAAAGTTCACTAGGTAACGTTAGATTCAGCT	2.64	4.82	1.46	1.15	2.91	3.95	2.61	3.1	0.915	4.65	3.56	4.93	5.57	4.15	4	2.05	0.157	3.87
ATCTCTAGGTAAGACGCAGTTCAGTGAAGAACGC	1.69	0.781	-0.276	0.85	0.0862	0.526	0.389	-0.309	0.278	0.0267	0.117	0.165	0.097	0.0393	-0.00227	0.223	-0.325	0.544
ACAGACAGGTGAGTGAAGGTTACTCAGCTGGACG	0.352	1.16	0.332	0.037	0.138	0.646	-0.03	0.952	0.201	1.15	0.978	0.724	0.906	-0.643	0.869	1.68	-0.671	-0.214
TCTTGTAGAACAATAGAGGTTAAGAAAGTGCGCT	1.83	1.45	0.641	0.472	-0.0635	3.16	0.538	1.69	0.27	0.777	1.19	0.879	0.347	0.757	1.42	1.53	-0.547	0.225
TCTATTAGTTGATTAGGGCCACCGAAACAGCGGA	1.82	0.608	0.893	0.609	0.28	0.517	0.469	0.615	1.05	0.596	0.67	0.31	0.582	1.19	0.411	1.09	0.613	0.435
CCTAGTTGATCAGGAGGTCACACACCGGATATGA	0.771	2.22	0.83	0.641	4.38	4.62	1.79	5.02	2.57	3.46	3.89	4.82	3.78	1.4	4.41	3.6	2.51	3.06
